Measured values published in PubChem BioAssay (NCI).
About 79,000 compounds went through this panel and 15% of them were active in at least one assay; those are over-represented in the sample as a whole. Activity calls are given as the source filed them. Cut-off read from the data, not from the text of the source: active = growth inhibition above about 70%; inactive = the rest.

Tests used:
[1] = NCI Yeast Anticancer Drug Screen. Data for the wt1 strain (AID 149);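 note: 0% = growth of vehicle-treated wt1 cultures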; settings: S. cerevisiae wt1 strain (SPY 50644) growth inhibition, active compounds read high
Method in brief: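 Growth inhibition read against vehicle controls after compound exposure of the wt1 yeast strain.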

[2] = NCI Yeast Anticancer Drug Screen. Data for the rad50EPP+ strain (AID 151);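 note: 0% = growth of vehicle-treated control cultures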; settings: S. cerevisiae rad50 mutant strain, active compounds read high
Method in brief: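 Growth inhibition read against vehicle controls in rad50EPP+ yeast, a strain altered in DNA damage repair, after compound exposure.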

[3] = NCI Yeast Anticancer Drug Screen. Data for the rad50 strain (AID 155);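 note: 0% = growth of vehicle-only cultures of the same strain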; settings: S. cerevisiae rad50 strain growth inhibition, active compounds read high
Method in brief: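 Readout: growth inhibition relative to vehicle-treated cultures. Compound exposure was carried out in a genetically defined yeast strain deficient in DNA damage repair.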

[4] = NCI Yeast Anticancer Drug Screen. Data for the mec2-1 strain (AID 157); settings: S. cerevisiae mec2-1 strain, active compounds read high
Method in brief: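 Yeast mec2-1 mutant treated with compound. Readout: growth inhibition vs vehicle controls.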

[5] = NCI Yeast Anticancer Drug Screen. Data for the rad14 strain (AID 159);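 note: 0% = growth of vehicle-treated control cultures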; settings: S. cerevisiae rad14 strain growth inhibition, active compounds read high
Method in brief: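 Growth inhibition vs vehicle controls; genetically altered yeast strain (DNA damage repair defect) treated with test compounds.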

[6] = NCI Yeast Anticancer Drug Screen. Data for the sgs1 mgt1 strain (AID 161);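 note: 0% = growth of cultures given vehicle only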; settings: S. cerevisiae sgs1 mgt1 strain, active compounds read high
Method in brief: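 Inhibition of yeast growth, normalised to vehicle-treated controls, is reported for a strain bearing genetic alterations in DNA damage repair.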

[7] = NCI Yeast Anticancer Drug Screen. Data for the CLN2oe strain (AID 163);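 note: 0% = growth of vehicle-only control cultures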; settings: S. cerevisiae CLN2oe strain, active compounds read high
Method in brief: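 Read-out: yeast growth inhibition, expressed relative to vehicle-only controls. The strain bears an engineered cell-cycle alteration.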

[8] = NCI Yeast Anticancer Drug Screen. Data for the cln2 rad14 strain (AID 165);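 note: 0% = growth equal to vehicle treated cultures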; settings: S. cerevisiae cln2 rad14 strain, active compounds read high
Method in brief: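 cln2 rad14 yeast strain; compound exposure; growth inhibition read vs vehicle controls.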

[9] = NCI Yeast Anticancer Drug Screen. Data for the bub3 strain (AID 167); settings: S. cerevisiae bub3 mutant strain, active compounds read high
Method in brief: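 Readout: yeast growth inhibition, expressed relative to vehicle-only wells. The test organism is a mutant strain from a panel with lesions in DNA repair or checkpoint genes.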

[10] = NCI Yeast Anticancer Drug Screen. Data for the wt2 strain (AID 169);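 note: 0% = growth of vehicle-treated yeast cultures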; settings: S. cerevisiae wt2 strain growth inhibition, active compounds read high
Method in brief: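 Read-out: growth inhibition versus vehicle-treated control cultures after compound exposure of the yeast strain.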

[11] = NCI Yeast Anticancer Drug Screen. Data for the mlh1 strain (AID 171);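 note: 0% = growth of vehicle-treated control cultures of the same strain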; settings: S. cerevisiae mlh1 strain growth inhibition, active compounds read high
Method in brief: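 Read-out: growth inhibition versus vehicle controls. Strain: engineered yeast with a defined DNA repair or cell cycle defect, compound-treated.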

[12] = NCI Yeast Anticancer Drug Screen. Data for the sgs1 strain (AID 173);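 note: 0% = growth of vehicle-only control cultures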; settings: S. cerevisiae sgs1 mutant, active compounds read high
Method in brief: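 Read-out: yeast growth inhibition relative to vehicle controls, following compound exposure of a strain with a defined DNA repair/cell cycle alteration.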

[13] = NCI Yeast Anticancer Drug Screen. Data for the mlh1 rad18 strain (AID 175); settings: S. cerevisiae mlh1 rad18 strain growth inhibition, active compounds read high
Method in brief: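 Yeast w/ defined DNA-repair lesions; compound exposure; growth vs vehicle controls → % inhibition.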

[14] = NCI Yeast Anticancer Drug Screen. Data for the rad18 strain (AID 177); settings: S. cerevisiae rad18 mutant growth inhibition, active compounds read high
Method in brief: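 Readout: growth inhibition vs vehicle controls. Cells: genetically altered yeast strain, DNA repair defect.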

[15] = at 5.0 µM (retest, dose inferred, filed as 0.5)
[16] = at 50.0 µM (retest, dose inferred, filed as 5.0)

Measured: growth inhibition

COc1ccc2nc(N/N=C/c3sccc3C)cc(C)c2c1
inactive: [1]; at 1.2 µM -39% | [1]; at 3.7 µM -32% | [1]; at 11.0 µM -6% | [2]; at 1.2 µM -18% | [2]; at 3.7 µM -19% | [2]; at 11.0 µM -21% | [2]; at 33.0 µM 15% | [3]; at 1.2 µM -22% | [3]; at 3.7 µM -27% | [3]; [15] 4% | [3]; at 11.0 µM -12% | [3]; [16] 68% | [4]; at 1.2 µM -13% | [4]; at 3.7 µM 4% | [4]; [15] -10% | [4]; at 11.0 µM 12% | [4]; [16] 56% | [5]; at 1.2 µM -50% | [5]; at 3.7 µM -19% | [5]; at 11.0 µM -21% | [7]; at 1.2 µM -2% | [7]; at 3.7 µM -6% | [7]; at 11.0 µM -1% | [9]; at 1.2 µM 12% | [9]; at 3.7 µM 14% | [9]; at 11.0 µM 38% | [10]; at 1.2 µM 18% | [10]; at 3.7 µM 4% | [10]; at 11.0 µM 27% | [11]; at 1.2 µM 8% | [11]; at 3.7 µM -3% | [11]; at 11.0 µM 35% | [12]; at 1.2 µM -30% | [12]; at 3.7 µM -45% | [12]; at 11.0 µM -16% | [13]; [15] -5%
active: [1]; at 33.0 µM 96% | [1]; at 100.0 µM 95% | [2]; at 100.0 µM 76% | [3]; at 33.0 µM 94% | [3]; at 50.0 µM 85.5% | [3]; at 100.0 µM 94% | [4]; at 33.0 µM 96% | [4]; at 50.0 µM 87.5% | [4]; at 100.0 µM 95% | [5]; at 33.0 µM 97% | [5]; at 100.0 µM 90% | [6]; [15] 96% | [6]; [16] 96% | [6]; at 50.0 µM 84.1% | [7]; at 33.0 µM 96% | [7]; at 100.0 µM 94% | [8]; [15] 95% | [8]; [16] 95% | [8]; at 50.0 µM 81% | [9]; [15] 96% | [9]; at 33.0 µM 98% | [9]; [16] 98% | [9]; at 50.0 µM 86% | [9]; at 100.0 µM 96% | [10]; at 33.0 µM 98% | [10]; at 100.0 µM 96% | [11]; at 33.0 µM 97% | [11]; at 100.0 µM 92% | [12]; at 33.0 µM 98% | [12]; at 100.0 µM 95% | [13]; [16] 83% | [13]; at 50.0 µM 87.8%

CCCC(=O)OC(OC(=O)CCC)c1ccc([N+](=O)[O-])o1
active: [2]; at 33.0 µM 83% | [2]; at 100.0 µM 93% | [3]; at 100.0 µM 83% | [13]; [16] 71% | [14]; at 33.0 µM 85% | [14]; at 100.0 µM 94%
inactive: [1]; at 1.2 µM -3% | [1]; at 3.7 µM -2% | [1]; at 11.0 µM -1% | [1]; at 33.0 µM 2% | [1]; at 100.0 µM 11% | [2]; at 1.2 µM 2% | [2]; at 3.7 µM 15% | [2]; at 11.0 µM 46% | [3]; at 1.2 µM -2% | [3]; at 3.7 µM -1% | [3]; [15] 22% | [3]; at 11.0 µM 10% | [3]; at 33.0 µM 47% | [3]; [16] 34% | [3]; at 50.0 µM 63.9% | [4]; at 1.2 µM -4% | [4]; at 3.7 µM -1% | [4]; [15] 17% | [4]; at 11.0 µM 2% | [4]; at 33.0 µM 5% | [4]; [16] 8% | [4]; at 50.0 µM -1.45% | [4]; at 100.0 µM 20% | [5]; at 1.2 µM -6% | [5]; at 3.7 µM -4% | [5]; at 11.0 µM 1% | [5]; at 33.0 µM 7% | [5]; at 100.0 µM 26% | [6]; [15] 14% | [6]; [16] 55% | [6]; at 50.0 µM 53.4% | [7]; at 1.2 µM -1% | [7]; at 3.7 µM -8% | [7]; at 11.0 µM -10% | [7]; at 33.0 µM -5% | [7]; at 100.0 µM 8% | [8]; [15] 1% | [8]; [16] 8% | [8]; at 50.0 µM 12.1% | [9]; at 1.2 µM -4% | [9]; at 3.7 µM -5% | [9]; [15] 2% | [9]; at 11.0 µM -4% | [9]; at 33.0 µM -3% | [9]; [16] 7% | [9]; at 50.0 µM 14.4% | [9]; at 100.0 µM 3% | [10]; at 1.2 µM -3% | [10]; at 3.7 µM -3% | [10]; at 11.0 µM -3% | [10]; at 33.0 µM 1% | [10]; at 100.0 µM 11% | [11]; at 1.2 µM -5% | [11]; at 3.7 µM -2% | [11]; at 11.0 µM 0% | [11]; at 33.0 µM 7% | [11]; at 100.0 µM 20% | [12]; at 1.2 µM -1% | [12]; at 3.7 µM 1% | [12]; at 11.0 µM 7% | [12]; at 33.0 µM 21% | [12]; at 100.0 µM 61% | [13]; [15] 22% | [13]; at 50.0 µM 35.1% | [14]; at 1.2 µM 1% | [14]; at 3.7 µM 14% | [14]; at 11.0 µM 42%
